For some of these results: Measured potencies and affinities stand elsewhere.

Drawing on ChEMBL document CHEMBL3988442, “University of Dundee, Small-Polar-MMV Screening Library” (2021), this text covers Percent Effect for eleven compounds.

What all share (parameters): scale not given: direction of the effect not stated beside the values
The target of test [1] is Protein translocase subunit SecA (Escherichia coli (strain K12)) (UniProt P10408). Kind of test: Assay to Identify E. coli SecA ATPase Inhibitors. The class given is functional. The settings on record: 30 µM.
Chain of Protein translocase subunit SecA (Escherichia coli (strain K12)) (P10408 whole entry): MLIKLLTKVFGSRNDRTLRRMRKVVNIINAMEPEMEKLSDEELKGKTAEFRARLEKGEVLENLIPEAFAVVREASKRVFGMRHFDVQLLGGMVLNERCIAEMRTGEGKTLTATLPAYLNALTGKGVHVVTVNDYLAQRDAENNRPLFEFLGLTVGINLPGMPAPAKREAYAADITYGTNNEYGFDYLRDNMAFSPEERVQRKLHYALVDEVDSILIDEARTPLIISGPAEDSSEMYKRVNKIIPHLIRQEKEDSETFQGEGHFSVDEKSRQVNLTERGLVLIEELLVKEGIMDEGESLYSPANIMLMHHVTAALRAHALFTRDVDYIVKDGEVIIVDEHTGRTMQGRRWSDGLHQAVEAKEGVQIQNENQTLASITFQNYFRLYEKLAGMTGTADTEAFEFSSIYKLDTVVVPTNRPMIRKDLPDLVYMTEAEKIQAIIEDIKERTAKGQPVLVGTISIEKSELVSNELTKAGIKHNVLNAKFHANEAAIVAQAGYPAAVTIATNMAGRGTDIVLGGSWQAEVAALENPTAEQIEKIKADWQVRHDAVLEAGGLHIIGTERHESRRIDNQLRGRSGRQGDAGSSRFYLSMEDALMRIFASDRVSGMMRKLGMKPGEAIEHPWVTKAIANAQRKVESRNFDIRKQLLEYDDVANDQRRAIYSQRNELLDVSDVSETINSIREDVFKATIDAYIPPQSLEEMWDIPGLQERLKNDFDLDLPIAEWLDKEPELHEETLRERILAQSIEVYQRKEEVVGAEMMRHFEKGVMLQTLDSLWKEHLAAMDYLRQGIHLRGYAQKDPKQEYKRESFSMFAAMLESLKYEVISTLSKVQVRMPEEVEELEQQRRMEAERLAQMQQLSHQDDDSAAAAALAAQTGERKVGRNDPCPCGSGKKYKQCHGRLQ
Test [2] addresses T1, Ubiquitin-activating enzyme e1, putative (Leishmania donovani (strain BPK282A1)) (UniProt E9BSI1).
T1 sequence (whole entry): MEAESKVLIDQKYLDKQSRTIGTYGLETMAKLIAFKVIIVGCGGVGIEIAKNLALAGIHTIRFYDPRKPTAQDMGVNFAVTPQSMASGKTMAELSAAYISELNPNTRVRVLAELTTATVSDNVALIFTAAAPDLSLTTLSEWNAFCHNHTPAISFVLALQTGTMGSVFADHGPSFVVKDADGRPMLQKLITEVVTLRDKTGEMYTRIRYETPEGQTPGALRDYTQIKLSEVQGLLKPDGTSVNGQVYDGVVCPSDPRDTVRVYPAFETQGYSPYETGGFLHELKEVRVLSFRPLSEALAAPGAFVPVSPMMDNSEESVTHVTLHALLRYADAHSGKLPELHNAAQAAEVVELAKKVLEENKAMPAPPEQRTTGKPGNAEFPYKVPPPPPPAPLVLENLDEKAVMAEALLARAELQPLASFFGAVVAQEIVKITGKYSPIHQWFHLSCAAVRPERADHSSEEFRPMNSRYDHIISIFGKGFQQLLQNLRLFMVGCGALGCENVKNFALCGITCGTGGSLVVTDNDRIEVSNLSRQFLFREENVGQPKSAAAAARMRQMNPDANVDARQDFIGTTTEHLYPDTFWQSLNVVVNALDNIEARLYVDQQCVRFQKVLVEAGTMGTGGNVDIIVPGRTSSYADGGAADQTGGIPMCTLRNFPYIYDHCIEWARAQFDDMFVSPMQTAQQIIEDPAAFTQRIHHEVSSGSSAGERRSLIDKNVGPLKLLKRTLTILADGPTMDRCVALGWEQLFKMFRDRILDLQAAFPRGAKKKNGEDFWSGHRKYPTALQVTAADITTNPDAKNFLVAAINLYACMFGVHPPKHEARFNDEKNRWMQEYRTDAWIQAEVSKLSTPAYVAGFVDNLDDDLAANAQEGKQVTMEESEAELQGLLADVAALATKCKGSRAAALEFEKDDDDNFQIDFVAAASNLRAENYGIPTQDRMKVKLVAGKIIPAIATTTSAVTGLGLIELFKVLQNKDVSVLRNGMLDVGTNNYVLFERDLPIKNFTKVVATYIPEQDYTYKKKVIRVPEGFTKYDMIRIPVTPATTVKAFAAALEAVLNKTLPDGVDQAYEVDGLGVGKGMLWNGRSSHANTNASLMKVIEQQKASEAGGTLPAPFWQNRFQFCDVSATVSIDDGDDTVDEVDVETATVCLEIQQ
In words: Leishmania donovani Ubiquitin Activating Enzyme (LdE1). The test is classed as functional. The following applies: 30 µM.

Test [3] deals with AMP-activated protein kinase, AMPK (Homo sapiens) (UniProt P54646+O43741+P54619+Q9UGJ0+Q9Y478+Q13131+Q9UGI9). In words: AMP-dependent Kinase enzyme assay. An in vitro enzyme assay that detects ADP turnover that is directly proportional to AMPK activity. This uses naive AMPK that is activated during the assay with MK-8722. The test is classed as functional. The following applies: 30 µM.

The target in test [4] is Sialic acid-binding Ig-like lectin 9 (Homo sapiens) (UniProt Q9Y336). In words: Hs-Siglec9 ALPHAscreen SOP 20170721. The settings on record: 10 µM.
Chain of Sialic acid-binding Ig-like lectin 9 (Homo sapiens) (Q9Y336 whole entry): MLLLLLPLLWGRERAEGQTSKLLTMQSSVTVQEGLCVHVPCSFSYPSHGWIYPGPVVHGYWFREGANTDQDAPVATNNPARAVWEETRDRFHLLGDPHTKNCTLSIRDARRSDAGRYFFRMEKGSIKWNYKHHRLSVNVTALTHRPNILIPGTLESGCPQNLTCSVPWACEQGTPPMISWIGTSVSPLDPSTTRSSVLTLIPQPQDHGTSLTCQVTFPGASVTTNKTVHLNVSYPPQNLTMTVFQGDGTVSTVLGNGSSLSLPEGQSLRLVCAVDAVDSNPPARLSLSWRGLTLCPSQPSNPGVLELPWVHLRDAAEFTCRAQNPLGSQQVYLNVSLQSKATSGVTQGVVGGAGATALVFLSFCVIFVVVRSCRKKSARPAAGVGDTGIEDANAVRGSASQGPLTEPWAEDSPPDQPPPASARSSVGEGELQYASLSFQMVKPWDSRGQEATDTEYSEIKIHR
The subject of another test is Trypanosoma cruzi. In words: Trypanosoma cruzi phosphomannomutase and mannose-1-phosphate guanylyltransferase assay. The test is classed as functional. The following applies: 10 µM.
Test [5] concerns the target T2, Arginase-2, mitochondrial (Homo sapiens) (UniProt P78540).
T2 sequence (whole entry): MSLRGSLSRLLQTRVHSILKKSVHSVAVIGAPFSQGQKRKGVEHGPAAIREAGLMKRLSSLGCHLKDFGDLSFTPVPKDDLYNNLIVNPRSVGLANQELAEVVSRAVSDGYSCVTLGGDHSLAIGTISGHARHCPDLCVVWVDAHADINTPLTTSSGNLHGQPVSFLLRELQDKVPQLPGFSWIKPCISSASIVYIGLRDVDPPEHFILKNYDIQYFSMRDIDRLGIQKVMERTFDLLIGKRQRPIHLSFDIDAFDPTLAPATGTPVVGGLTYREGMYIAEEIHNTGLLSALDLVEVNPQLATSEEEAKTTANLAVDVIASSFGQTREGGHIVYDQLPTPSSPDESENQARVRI
Kind of test: in vitro enzyme assay to detect the production of urea directly proportional to the activity of Arginase II. Further: in the data most compounds retested in dose-response had high values. The class given is functional. The settings on record: 33.3 µM.

For test [6], the target named is T3, Proteasome subunit beta (Trypanosoma cruzi) (UniProt O96673).
T3 sequence (whole entry): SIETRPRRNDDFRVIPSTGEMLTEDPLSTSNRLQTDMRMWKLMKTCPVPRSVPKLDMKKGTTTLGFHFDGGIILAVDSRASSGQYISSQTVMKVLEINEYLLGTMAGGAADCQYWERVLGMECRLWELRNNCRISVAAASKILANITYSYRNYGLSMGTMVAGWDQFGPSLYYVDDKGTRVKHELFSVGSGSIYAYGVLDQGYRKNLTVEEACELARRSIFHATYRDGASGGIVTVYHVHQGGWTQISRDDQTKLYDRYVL
Kind of test: Trypanosoma cruzi proteasome chymotrypsin-like activity (TcProtChymo) assay. Further: in the data most compounds retested in dose-response had high values. The test is classed as functional. The following applies: 9.37 µM.

The next test is filed under the species Homo sapiens. In words: To identify inhibition of the IFN signalling (Jak-Stat) pathway via expression of an eGFP reporter gene under the control of an IFN-stimulated response element (ISRE) containing MxA promoter. The class given is functional. The following applies: 30 µM. (In general: A reporter such as luciferase makes a cellular process visible.)
In test [7] the target is T4, Tyrosyl-tRNA synthetase, putative (Trypanosoma cruzi (strain CL Brener)) (UniProt Q4DSP6).
T4 sequence (whole entry): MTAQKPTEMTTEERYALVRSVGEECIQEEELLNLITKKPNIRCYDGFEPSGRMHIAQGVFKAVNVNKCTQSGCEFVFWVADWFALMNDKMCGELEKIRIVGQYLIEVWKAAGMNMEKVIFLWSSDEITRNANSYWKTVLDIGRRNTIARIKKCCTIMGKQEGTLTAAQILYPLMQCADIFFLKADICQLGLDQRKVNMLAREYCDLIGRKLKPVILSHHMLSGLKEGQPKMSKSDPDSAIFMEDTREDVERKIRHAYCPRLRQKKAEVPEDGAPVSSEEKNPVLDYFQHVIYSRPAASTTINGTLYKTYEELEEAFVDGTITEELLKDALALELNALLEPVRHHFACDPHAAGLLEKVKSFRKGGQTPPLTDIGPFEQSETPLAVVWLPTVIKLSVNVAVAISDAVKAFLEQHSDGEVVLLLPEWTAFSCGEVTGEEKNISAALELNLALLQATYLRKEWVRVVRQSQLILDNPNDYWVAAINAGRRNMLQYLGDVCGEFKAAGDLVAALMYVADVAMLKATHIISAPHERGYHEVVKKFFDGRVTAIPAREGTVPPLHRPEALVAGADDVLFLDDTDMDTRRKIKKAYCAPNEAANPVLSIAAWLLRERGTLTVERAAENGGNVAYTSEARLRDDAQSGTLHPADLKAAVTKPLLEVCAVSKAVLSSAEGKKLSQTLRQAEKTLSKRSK
Kind of test: Trypanosoma cruzi tyrosyl tRNA synthetase (TcYRS) _High Tyrosine SOP. Further: in the data most compounds retested in dose-response had high values. The settings on record: 30 µM. The class given is functional.

Test [8] deals with T4, Tyrosyl-tRNA synthetase, putative (Trypanosoma cruzi (strain CL Brener)). In words: Trypanosoma cruzi tyrosyl tRNA synthetase (TcYRS) SOP. The test is classed as functional. The following applies: 30 µM.
The target in test [9] is Chromo domain-containing protein 1 (Saccharomyces cerevisiae (strain ATCC 204508 / S288c) (Baker's yeast)) (UniProt P32657). Kind of test: ScCHD-1 Enzyme Inhibition Assay. Further: in the data most compounds retested in dose-response had high values. The settings on record: 30 µM. The test is classed as functional.
Chain of Chromo domain-containing protein 1 (Saccharomyces cerevisiae (strain ATCC 204508 / S288c) (Baker's yeast)) (P32657 whole entry, the tested form may be a part): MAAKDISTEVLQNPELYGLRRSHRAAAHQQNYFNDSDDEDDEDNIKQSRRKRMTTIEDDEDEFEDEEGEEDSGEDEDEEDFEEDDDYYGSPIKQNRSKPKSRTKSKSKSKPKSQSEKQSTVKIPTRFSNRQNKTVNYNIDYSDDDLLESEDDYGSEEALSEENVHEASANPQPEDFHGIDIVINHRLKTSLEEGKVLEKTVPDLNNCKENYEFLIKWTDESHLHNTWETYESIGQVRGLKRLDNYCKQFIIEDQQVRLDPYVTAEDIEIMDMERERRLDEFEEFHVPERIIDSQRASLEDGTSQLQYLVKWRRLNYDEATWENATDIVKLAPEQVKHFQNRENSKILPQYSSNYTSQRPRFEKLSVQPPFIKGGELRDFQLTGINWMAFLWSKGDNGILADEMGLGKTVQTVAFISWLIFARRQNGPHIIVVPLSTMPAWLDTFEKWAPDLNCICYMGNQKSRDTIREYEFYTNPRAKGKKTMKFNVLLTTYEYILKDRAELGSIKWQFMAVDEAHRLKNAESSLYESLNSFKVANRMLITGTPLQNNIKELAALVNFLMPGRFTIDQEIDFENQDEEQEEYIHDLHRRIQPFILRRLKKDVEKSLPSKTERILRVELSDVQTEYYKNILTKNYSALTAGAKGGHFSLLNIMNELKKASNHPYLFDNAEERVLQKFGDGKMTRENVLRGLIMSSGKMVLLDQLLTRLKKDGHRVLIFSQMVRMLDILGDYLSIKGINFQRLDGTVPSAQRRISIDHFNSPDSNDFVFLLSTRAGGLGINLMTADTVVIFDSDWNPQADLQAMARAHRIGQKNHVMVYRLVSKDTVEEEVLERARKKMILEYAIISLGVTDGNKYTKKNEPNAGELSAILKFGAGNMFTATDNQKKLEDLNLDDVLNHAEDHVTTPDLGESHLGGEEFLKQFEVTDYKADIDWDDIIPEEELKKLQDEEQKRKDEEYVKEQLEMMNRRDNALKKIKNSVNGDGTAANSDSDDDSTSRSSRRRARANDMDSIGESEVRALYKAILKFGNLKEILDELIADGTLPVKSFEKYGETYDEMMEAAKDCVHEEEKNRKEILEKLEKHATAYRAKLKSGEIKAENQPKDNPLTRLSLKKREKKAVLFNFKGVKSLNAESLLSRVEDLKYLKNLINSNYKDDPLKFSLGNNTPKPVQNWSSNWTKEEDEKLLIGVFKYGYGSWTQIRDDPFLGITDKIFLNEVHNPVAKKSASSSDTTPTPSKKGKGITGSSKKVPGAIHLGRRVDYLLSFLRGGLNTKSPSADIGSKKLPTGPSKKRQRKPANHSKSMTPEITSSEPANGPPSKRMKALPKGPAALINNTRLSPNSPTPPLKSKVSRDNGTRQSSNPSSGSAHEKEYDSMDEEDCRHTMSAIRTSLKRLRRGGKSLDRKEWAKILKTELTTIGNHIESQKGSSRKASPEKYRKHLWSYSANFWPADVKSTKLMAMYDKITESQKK

With `CCN1CCN(C2CCN(Cc3noc(C)n3)CC2)C1=O`, the Percent Effect is -5.08% in test [1]; 25.3% in test [2]; -3.66% in test [3]; -5.18% in test [4]; 1.98% with Trypanosoma cruzi; 0.38% in test [5]. Further, the Percent Effect is 5.16% in [6]; -0.161% in the test filed under Homo sapiens; 7.39% in test [7]; 21.5% in test [8]; -6.23% in test [9].
For the compound `COc1cccc(CN(C)C(=O)CSc2ccc3c(c2)OCCO3)c1`, the Percent Effect is -7.29% in [1]; -10.5% in test [2]; 15.3% in test [3]; 0.77% in test [4]; -0.876% with Trypanosoma cruzi; -2.37% in [5]. Also, the Percent Effect is 6.62% in test [6]; 6.47% in the test listed under Homo sapiens; -4.25% in [7]; -15.6% in test [8]; 0.365% in test [9].
Turning to `Cc1cc(C2CCCN(C(=O)CN3CCN(C)CC3)C2)n[nH]1` (stereo unspecified), the Percent Effect in test [1] is -0.557%; in [2], 13.5%; in test [3], -4.16%; in test [4] it was 2.41%; in the test with Trypanosoma cruzi it was 2.32%; in test [5], -4.25%. For the same compound, the Percent Effect in [6] is 16.9%; in the test listed under Homo sapiens, 16.2%; in [7], 6.93%; in [8], 18.3%; in test [9] it was -5.49%.
For `COc1ccccc1CC(=O)N1CCCC(n2nc(C)cc2C)C1` (stereo unspecified), the Percent Effect is 4.86% in test [1]; 0% in test [2]; 2.98% in test [3]; -5.42% in test [4]; -1.23% in the test with Trypanosoma cruzi; 5.32% in test [5]. Also, the Percent Effect in [6] is 1.06%; in the test filed under Homo sapiens, 2.12%; in test [7], -0.493%; in [8] it was -3.8%; in test [9], -0.887%.
In the case of `NC(=O)C1CCN(C(=O)NCc2ccccc2Cn2cncn2)CC1`, the Percent Effect in [1] is -3.59%; in test [2], 5.41%; in test [3] it was 4.01%; in [4], 0.839%; in the test on Trypanosoma cruzi it was -3.86%; in test [5], 0%. In addition, the Percent Effect in test [6] was 10.2%; in the test listed under Homo sapiens it was 1.83%; in test [7], 2.65%; in test [8] it was 7.32%; in [9], -1.94%.
Regarding `Cc1nnc(NC(=O)CN(C)CC2CCCN2c2cccnn2)s1` (stereo unspecified), the Percent Effect in test [1] is -6.6%; in test [2], -2.7%; in [3] it was -10.9%; in test [4], 17.7%; with Trypanosoma cruzi it was -1.56%; in test [5], -1.67%. In addition, the Percent Effect in test [6] is 17.3%; in the test filed under Homo sapiens it was 17.7%; in test [7], 5.94%; in test [8], 1.22%; in test [9], 0.656%.
Consider `CC(C)Cc1noc(CN2CCOC(Cn3cncn3)C2)n1` (stereo unspecified), for which the Percent Effect in [1] was -1.12%; in test [2], 10.8%; in test [3] it was 2.5%; in test [4] it was -4.71%; with Trypanosoma cruzi, -6.22%; in test [5] it was 4.25%. Moreover, the Percent Effect in test [6] was 0.718%; in the test filed under Homo sapiens, 16.7%; in test [7] it was 0%; in test [8], 13.4%; in test [9], -0.689%.
As for `CNc1cc(CNC(=O)c2ccccn2)nc(-c2ccncc2)n1`, the Percent Effect in test [1] is -1.08%; in [2], 17.6%; in [3], 3.35%; in [4] it was -3.17%; with Trypanosoma cruzi it was 2.37%; in test [5] it was 0.696%. Besides, the Percent Effect in test [6] was 14.7%; in the test listed under Homo sapiens, 2.78%; in test [7], 2.15%; in [8], 24.7%; in [9], -15.3%.
`CNS(=O)(=O)c1ccc(C(=O)NC2CCc3nc(C)cn3C2)o1` (stereo unspecified): the Percent Effect in test [1] was -4.88%; in [2], 7.89%; in test [3] it was 5.73%; in [4], 6.53%; with Trypanosoma cruzi it was 2.26%; in [5], -3.45%. The Percent Effect was 11% in test [6]; -11.5% in the test listed under Homo sapiens; 3.43% in test [7]; 17.1% in [8]; -10.4% in test [9].
Take `Cc1nc(C(=O)N2CCCC(c3cccc(-n4ccnc4)n3)C2)co1` (stereo unspecified): the Percent Effect in test [1] is -7.87%; in test [2], 1.35%; in test [3], 2.78%; in test [4], 1.23%; with Trypanosoma cruzi, -5.34%; in test [5], -2.55%. Further, the Percent Effect in [6] is 10.1%; in the test listed under Homo sapiens, 12.6%; in test [7], 0%; in [8], 1.3%; in [9] it was -6.74%.
For the compound `Cc1csc(CNC(=O)NCC(O)c2cccc(Cl)c2)n1` (stereo unspecified), the Percent Effect in [1] is -1.7%; in test [2] it was 8.11%; in [3], -4.44%; in test [4], 1.18%; in the test with Trypanosoma cruzi it was 3.48%; in test [5], -2.38%. Further, the Percent Effect in test [6] was 20.5%; in the test filed under Homo sapiens it was 24.4%; in test [7] it was 3.7%; in test [8], 12.2%; in test [9], -0.155%.
